Laboratory results published in PubChem BioAssay AID624246 (National Center for Advancing Translational Sciences (NCATS), 2012).
The whole screen tested about 370,000 compounds, of which about 100 (0.027%) were called active. Calls follow the shape of the dose curve; as a rule, active = well fitted inhibition curve with a large enough effect in the polarisation, with a control signal flat; inconclusive = small, poorly fitted or top-dose-only effect, or effect the other way, or a change in a side signal; inactive = no such curve, though single readings can be large or run the other way; the % refers to the polarisation. Shown is part of a subset that was picked to be rich in actives.

biological target: Transcriptional regulator ERG (Homo sapiens) (UniProt P11308); experiment: qHTS for Small Molecule Inhibitors of the ERG Ets/DNA interaction; settings: fluorescence polarization, His-ERG Ets domain / labelled DNA; series mostly up to 76.9 µM
Sequence (P11308 whole entry, looked up, the tested form may be a part): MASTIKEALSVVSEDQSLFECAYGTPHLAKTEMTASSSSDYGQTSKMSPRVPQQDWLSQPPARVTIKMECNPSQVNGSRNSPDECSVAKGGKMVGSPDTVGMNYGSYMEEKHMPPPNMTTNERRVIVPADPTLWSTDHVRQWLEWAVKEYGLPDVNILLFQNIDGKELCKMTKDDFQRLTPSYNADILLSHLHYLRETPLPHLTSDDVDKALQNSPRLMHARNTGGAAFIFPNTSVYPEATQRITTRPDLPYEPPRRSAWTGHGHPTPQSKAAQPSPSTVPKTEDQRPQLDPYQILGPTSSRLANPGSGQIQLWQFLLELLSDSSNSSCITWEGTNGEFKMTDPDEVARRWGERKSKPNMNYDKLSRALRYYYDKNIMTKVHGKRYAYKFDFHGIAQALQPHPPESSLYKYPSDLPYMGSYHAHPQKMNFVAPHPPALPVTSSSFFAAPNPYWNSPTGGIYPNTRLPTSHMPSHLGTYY
Source text: The Ets family of proteins is a family of ~30 conserved transcription factors defined by the presence of an ~85 amino acid domain referred to as the Ets domain, which mediates sequence-specific DNA binding to a core DNA element GGAA/T.The Ets family member ERG has been linked to several neoplasms. […] More extensive studies of the effects of over-expression of ERG in prostate cells have recently been carried out and have shown that over-expression of ERG results in increased invasion. […] We will carry out a high throughout screen to identify inhibitors of the interaction between ERG and DNA using a fluorescence polarization (FP) assay with a His-tagged ERG Ets domain and fluorescently-labeled DNA probes to develop small molecule inhibitors of this interaction as probes to test this hypothesis and lay the groundwork for the development of targeted therapies against ERG. NIH Molecular Libraries Probe Production Network [MLPCN] NIH Chemical Genomics Center [NCGC] Grant: NS066464 PI Name: John Bushweller, University of Virgina
1.5 ul of protein solution (1 uM ERG domain in 300mM KCl, 50mM Tris-HCl, 1mM EDTA, 1mM DTT, pH 7.5); 20 nl Control plate and compound library plate; 1.5 ul mixture of 5 nM Fluorescein-DNA and 100nM Texas-615-DNA solution in same buffer as above solution; measure fluorescence polarization sequentially for fluorescein (Excitation = 480 nm, Emission = 535s, 535p nm) and Texas red (Excitation = 555 nm, Emission = 632s, 632p nm).
Potency is read from the fitted curve at half-maximal effect.

Potency, inactive:
Cc1ccc(Cn2c(CNC(=O)Cc3cccc(C)c3)nc3cccnc32)cc1, CC1=C(C(=O)N2CCN(c3cccc(C(F)(F)F)c3)CC2)C2(CCCCC2)OC1=O, CC(C)Cn1c(=O)c2ccccc2n2c(CCC(=O)N3CCN(c4cccc(Cl)c4)CC3)nnc12, O=C(NCc1ccccc1Cl)C1=Cc2cc(Br)ccc2OC1, COc1cc(NC(=O)CCn2nc(C)cc2C)cc(OC)c1OC, CC(=O)Nc1ccc(NC(=O)CSc2nnc3c4cc(Br)ccc4n(C)c3n2)cc1, CCS(=O)(=O)N1CCC(n2c(C)nc3cccnc32)CC1, O=C(CNC(=O)c1ccco1)OCC(=O)c1ccccc1, CCCCc1nn2c(=O)cc(COC(=O)c3ccc(NC(=O)c4ccccc4C)cc3)nc2s1, COc1cccc(Cn2c(SCc3ccc(C(=O)N4CCCCC4)cc3)nc3ccncc32)c1, Cc1cc(C)c(NC(=O)CN2C(=O)c3cccnc3Oc3ccc(Cl)cc32)c(C)c1, CCN(CCCNC(=O)c1cc(Nc2ccc(OC)cc2)nc2ccccc12)c1cccc(C)c1, O=C(NC1CC(=O)N(c2ccc(F)cc2)C1)c1cccs1 (stereo not given), CCCc1nn2c(=O)cc(COC(=O)c3ccc(NC(=O)COc4ccc(F)cc4)cc3)nc2s1, CCc1ccc(CNC(=O)c2ccc(CS(=O)c3ccc(Br)cc3)o2)cc1 (stereo not given), COc1ccc(CCNC(=O)c2ccc(CSCc3ccc(C)cc3)o2)cc1OC, O=C(CSc1nc(=O)[nH]c2c1CCCC2)Nc1cc(C(F)(F)F)ccc1Cl, CCc1cc2c(cc(C(=O)OC)n2Cc2nc(-c3ccc(C)cc3)oc2C)s1, Cc1nn2c(=O)cc(COC(=O)CNC(=O)c3ccc(F)cc3)nc2s1, Cc1ccc(S(=O)(=O)NCc2nc3nc(C)cc(C)n3n2)cc1, Cc1ccc(NC(=O)CSc2nc3ccccc3c3nc(CCn4cncc4C)nn23)cc1F, CCOc1ccccc1C(=O)NCc1ccc2c(c1)CCN2C(=O)c1ccc(F)cc1, O=C(CN1CCN(Cc2ccc(Cl)cc2)C1=O)NCc1ccc(F)cc1, O=C(CSc1oc(-c2ccco2)nc1S(=O)(=O)c1ccccc1)c1ccc(Cl)cc1, Cc1nnc(SCc2cc(=O)c3cc(F)ccc3[nH]2)n1C, Cc1cc(C)cc(NC(=O)CSc2oc(-c3ccccc3)nc2S(=O)(=O)c2ccc(Cl)cc2)c1, Cc1nc(SCC(=O)Nc2ccc(C(=O)O)cc2)n[nH]1, CCOc1ccc(OCC)c(NC(=O)CN(c2ccc(C)cc2)S(=O)(=O)c2c(C)n[nH]c2C)c1, COc1ccc(-c2nc(CN3CCC(C(=O)NCCN(CC(C)C)CC(C)C)CC3)c(C)o2)cc1OC, Cc1ccc(-c2cn3c(n2)sc2cc(C(=O)NCc4cccs4)ccc23)c(C)c1, CC(C)(C)c1ccc(C(=O)Nc2ccc3c(c2)CCCN3C(=O)c2cccs2)cc1, Cc1ccc(C)c(Nc2nnc(-c3ccc(C)c(S(=O)(=O)N4CCCCC4)c3)c3ccccc23)c1, CCOc1ccc(C(=O)/C=C/c2cn(CC(O)CN3CCCCCC3)c3ccccc23)cc1 (stereo not given), CCOC(=O)c1ccc(NC(=O)C2CC(=O)N(c3ccc(C(C)C)cc3)C2)cc1 (stereo not given), Cc1cc(C)cc(OCC(=O)Nc2cc(NC(=O)COc3cc(C)cc(C)c3)cc(C(=O)O)c2)c1, O=C(CSc1oc(-c2ccco2)nc1S(=O)(=O)c1ccc(Cl)cc1)c1ccccc1, CC(=O)Nc1ccc(NC(=O)CCCc2nc(-c3ccc(C(C)(C)C)cc3)no2)cc1, CCC(=O)N1CCc2cc(Br)cc(S(=O)(=O)Nc3ccc(C)cc3C)c21, Cc1sc(C2C(C#N)=C(N)N(c3cccc(Cl)c3)C3=C2C(=O)CCC3)cc1CN1CCOCC1 (stereo not given), Cc1cccc(C(=O)Nc2ccc(-c3nc4ncccc4o3)cc2C)c1, CCOc1ccc(-c2cc3nc(C4CCN(C(=O)OC(C)(C)C)CC4)c(C(=O)Nc4ccc(C(=O)OC)cc4)cn3n2)cc1, Cc1cccc(N2CCN(C(=O)c3cnc(N4CCCC4)nc3C)CC2)c1C, Cc1ccc(N2CC(NC(=O)Cc3cccs3)CC2=O)cc1 (stereo not given), COc1ccccc1CNC(=O)c1ccccc1NC(=O)c1nsc2ccccc12, COc1ccccc1CN1CCC(CNC(=O)c2cnn(-c3ccccc3Cl)c2C2CCN(C(=O)OC(C)(C)C)CC2)CC1, COc1cc(C(=O)Nc2ccc(OCc3cc(=O)n4ccc(C)cc4n3)cc2)cc(OC)c1OC, COc1ccc(CNC(=O)CS(=O)Cc2nc(-c3cccc(C)c3)oc2C)cc1 (stereo not given), CCCn1c2ccccc2c2cnn(CC(=O)N(C)c3ccccc3CC)c(=O)c21, Fc1cccc(-n2ncc3c2ncn2nc(-c4ccccc4Cl)nc32)c1, CCOc1ccc(NC(=O)c2c(NCc3cccc(OC)c3OC)sc3c2CCC3)cc1, Cc1ccc(C)c(N2CCN(C(=O)Cn3ncc4c(=O)oc5ccc(C)cc5c43)CC2)c1, Cc1cc(C(=O)Nc2cccc(C(F)(F)F)c2)c2c(C)nn(-c3cccc(F)c3)c2n1, CCCN1C(=O)C(O)(CC(=O)c2ccc(CC)cc2)c2cc(Br)ccc21 (stereo not given), Cc1ccccc1-c1nc2scc(CCNC(=O)C(=O)Nc3ccc(F)cc3F)n2n1, COc1ccc(OC)c(CNC(=O)CN2C(=O)CCn3nc(-c4cn(C)c5ccccc45)cc32)c1, O=C(CC1N=C2c3ccccc3N=C(SCc3ccc(F)cc3)N2C1=O)NCc1cccs1 (stereo not given), Cc1ccc(C(=O)Nc2ccc3[nH]c(=O)c(=O)[nH]c3c2)cc1

Potency, active:
C/C(=N/NC(=O)CCc1ccccc1)c1ccco1 28.2 µM, COc1ncnc2c1N=C1CC(C)(C)CC(N)=C1S2 35.5 µM, Cc1cc(C)cc(OCC(=O)Nc2ccc(N3CCOCC3)cc2N2CCOCC2)c1 28.2 µM
